Common to all, as to test: NCI-60 one-dose screen, 48 h (100 = growth as untreated, 0 = no growth, -100 = all killed)
What all share (details): 10 µM unless noted

In test [1] the test system is NCI-H226 lung.
In test [2] the test system is NCI-H322M lung.
Test [3] deals with HOP-62 NSCLC.
The test system of test [4] is NCI-H460 lung.
The test system of test [5] is HOP-92 NSCLC.
Test [6] relates to NCI-H522 lung.
The subject of test [7] is A549/ATCC NSCLC.
In test [8] the test system is 786-0 renal.
In test [9] the test system is COLO 205 colon.

Each structure is given as a SMILES string. About 83,000 compounds went through this panel and 20% of them were active in at least one assay; those are over-represented in the sample as a whole.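 Method: cells in 96-well plates; compound added at one concentration; 48 h incubation; percent growth measured; values under 10 scored active.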 Values without a mark were called inactive. The source made the active and inactive calls.

In the case of `CN(C)c1ccc(/C=c2\s/c(=C\C(=O)C(C)(C)C)[nH]c2=O)cc1`, the growth in test [1] is 101%; in test [2], 86.7%; in test [3], 101%; in test [4], 104%; in [5] it was 94.5%; in [6], 78.1%. Further, the growth is 79.7% in [7], 93.2% in test [8] and 97.7% in test [9].

With `C[C@]12O[C@H]1[C@H](O)c1c(cc(O)c3c1C(=O)c1cccc(O)c1-3)C2=O`, the growth was 85.7% in test [1]; 102% in [2]; 96.5% in test [3]; 99.1% in [4]; 101% in test [5]; 87.8% in test [6]. Moreover, the figures for the growth in test [7], in test [8] and in test [9] were 92.9%, 104% and 106%, respectively.

As for `C=C1C(=O)O[C@H]2[C@H]1CC/C(COC(=O)c1cccc3ccccc13)=C\CC[C@@]1(C)O[C@@H]21`, the growth in [1] is -79.9% (active); in test [2], 36.8%; in [3], -45.7% (active); in test [4], 7.53% (active); in test [5], -67.9% (active); in [6], -84.5% (active). The growth in [7] is -55% (active); in test [8] it was -77.9% (active); in test [9], -70.7% (active).

Regarding `CC(C)(C)C(=O)/C=c1/[nH]c(=O)/c(=C/c2ccccc2O)s1`, the growth in test [1] was 76.4%; in test [2] it was 71.7%; in [3] it was 46%; in [4], 23.8%; in test [5], 80.4%; in test [6], 26.8%. Further, the growth was 44.2% in test [7], 87.3% in test [8] and 89.1% in [9].

With `[2H]c1nc(Nc2ncc(F)c(-c3cc(F)c4nc(C)n(C(C)C)c4c3)n2)c([2H])c([2H])c1CN1CCN(CC)CC1`, the growth is 41.5% in test [1]; 41.1% in test [2]; 43.9% in test [4]; 59.1% in test [5]; 66.1% in test [6]; 36.2% in test [7]. Also, the growth was 52.8% in test [8] and 15.6% in test [9].

With `O=C(Cn1c2ccccc2c2ccncc21)N/N=C/c1cc(O)c(O)c(O)c1`, the growth in test [1] was 105%; in test [2], 108%; in [3], 104%; in test [4] it was 101%; in test [5], 111%; in test [6], 84.5%. The growth in test [7] is 101%; in test [8] it was 105%; in test [9], 110%.

With `Cc1ccc2c(c1)Nc1ccc(C)cc1C2(C)C`, the growth in test [1] was 98.3%; in test [2] it was 114%; in test [3] it was 78.9%; in [4], 109%; in test [5], 81.1%; in test [6], 68%. The growth in test [7] is 93.1%; in test [8] it was 84.7%; in test [9], 84.3%.

As for `O=C(Nc1ccc(-n2cc(-c3ccncc3)c(-c3ccc(O)c(Cl)c3)n2)cc1)c1cc(C(F)(F)F)cc(C(F)(F)F)c1`, the growth was 93.7% in test [1]; 75.2% in test [2]; 81.2% in test [3]; 45% in test [4]; 6.71% (active) in [5]; 62.8% in test [6]. In addition, the values for the growth in test [7], in test [8] and in test [9] were 54.8%, 53.1% and 82.6%, respectively.

With `Cc1ncc(CO)c(C(=O)O)c1O`, the growth in [1] is 102%; in test [2] it was 80.9%; in [3] it was 104%; in test [4], 105%; in test [5], 106%; in test [6], 79.8%. Further, the growth is 110% in test [7], 97.5% in [8] and 112% in test [9].

For the compound `Cc1ccc(-c2nc3c(N=Nc4ccc(S(N)(=O)=O)cc4)c(N)nn3c(N)c2C#N)cc1`, the growth in test [1] is 65%; in test [2] it was 66.1%; in test [3] it was 42.6%; in [4], 27.9%; in test [5] it was 19.6%; in test [6] it was 28.7%. The growth is 63.1% in test [7], 64.5% in test [8] and 14.5% in [9].

For the compound `COC(=O)c1oc2c(C(=O)/C=C/c3ccc(OC)cc3)c(OCCN3CCOCC3)ccc2c1C`, the growth in test [1] is -5.76% (active); in test [2], 0.995% (active); in test [3], -6.52% (active); in test [4], -20.9% (active); in test [5] it was -44.8% (active); in test [6] it was -20% (active). The growth in test [7] is 2.83% (active); in test [8] it was -6.7% (active); in test [9], -20.9% (active).

Take `NC(CCCC(N)C(=O)c1ccccc1)C(=O)O` (configuration not stated): the growth is 102% in test [1]; 87.7% in test [2]; 90.3% in [3]; 112% in [4]; 116% in test [5]; 64.4% in test [6]. Besides, the figures for the growth in test [7], in [8] and in [9] were 92.8%, 102% and 104%, respectively.

For the compound `CC1(C)CC(=O)C2=C(C1)OC1=C(C(=O)CC(C)(C)C1)C2c1ccc(OCc2cn(-c3ccc(F)cc3F)nn2)cc1`, the growth in test [1] is 88.9%; in [3], 116%; in [4] it was 100%; in test [5] it was 107%; in [6], 77%; in [7], 84.3%. Besides, the values for the growth in [8] and in [9] were 120% and 101%, respectively.

For the compound `Cc1ccc(NC(=O)CN2CCOCC2)cc1Cl`, the growth in test [1] is 92.8%; in [2], 93.4%; in test [3], 91%; in [4], 100%; in [5], 80.8%; in test [6], 76.5%. Also, the growth was 95.3% in [7], 95% in test [8] and 102% in test [9].

In the case of `CS(=O)(=O)OCC(COS(C)(=O)=O)C(c1ccccc1)c1ccccc1`, the growth in test [1] was 103%; in [3], 91.2%; in test [4], 110%; in test [5], 85.2%; in test [6], 95.4%; in test [7] it was 92.3%. The growth in test [8] was 99.4%; in test [9], 124%.

For the origin of these results see PubChem BioAssay (NCI).
